Common to all, as to type: functional
The test system of test [1] is Plasmodium falciparum. Kind of test: GSK_TCMDC: Inhibition of Plasmodium falciparum 3D7 in whole red blood cells, using parasite LDH activity as an index of growth. Test compounds present at 2uM.
Test [2] relates to Plasmodium falciparum. As to the kind of experiment: GSK_TCMDC: Inhibition of Plasmodium falciparum Dd2 in whole red blood cells, using parasite LDH activity as an index of growth. Test compounds present at 2uM.
The next test concerns HepG2. As to the kind of experiment: GSK_TCMDC: Percent inhibition of human HepG2 cell line. Test compounds present at 10uM.

By Inhibition is commonly meant the relative decrease from the control value, in per cent. A low value points to little suppression. Regarding `Cc1cccc2nc(-c3ccc(-c4cccc(NC(=O)Nc5ccsc5)c4)s3)[nH]c12`, the Inhibition with Plasmodium falciparum [1] amounted to 100%; with Plasmodium falciparum [2] it was 29%; in the test with HepG2, 30%.

For the molecule `CC(C)(C)c1nn(-c2ccccc2)c2[nH]c(=O)c(CNC3CCCC3)cc12`, the Inhibition came to 100% in the test with Plasmodium falciparum [1], 70% in the test on Plasmodium falciparum [2] and 7% with HepG2.

Turning to `Cc1ccccc1CNc1noc(-c2c(F)cccc2Cl)n1`, the Inhibition with Plasmodium falciparum [1] turned out to be 97%; in the test on Plasmodium falciparum [2], 90%; in the test with HepG2 it was 14%.

For `CC[C@H]1CN2CCc3cc(OC)c(OC)cc3[C@@H]2C[C@@H]1C[C@H]1NCCc2cc(OC)c(OC)cc21` [EMETINE], the Inhibition in the test with Plasmodium falciparum [1] is 100%; in the test on Plasmodium falciparum [2], 99%; in the test on HepG2 it was 43%.

In the case of `Cl.Nc1c2c(nc3ccc(NC(=O)CCCCCCc4ccccc4)cc13)CCCC2`, the Inhibition with Plasmodium falciparum [1] is recorded as 100%; with Plasmodium falciparum [2], 90%; with HepG2, 100%.

Turning to `CN(C)Cc1cccc2nc(-c3csc(Cc4cc(Cl)ccc4OCc4ccccc4)n3)[nH]c12`, the Inhibition in the test on Plasmodium falciparum [1] is 100%; in the test with Plasmodium falciparum [2], 77%; in the test with HepG2, 14%.

As for `O=C(O)c1ccc(-c2cnc3ccc(NC4CCC(O)CC4)nn23)cc1` (stereo not drawn), the Inhibition with Plasmodium falciparum [1] stood at 98%; in the test on Plasmodium falciparum [2], 90%; with HepG2, 9%.

For the molecule `CCNC(=O)Nc1ccc(-c2cccc(-c3nc4cccc(C)c4[nH]3)c2)cc1`, the Inhibition came out at 91% with Plasmodium falciparum [1], 34% with Plasmodium falciparum [2] and 16% with HepG2.

Take `COc1ccc2c(c1)CCCC2NCCCCNC(=O)c1ccc(NC(=O)c2ccc(Cl)cc2)cc1` (stereo not drawn): the Inhibition with Plasmodium falciparum [1] was 100%; in the test with Plasmodium falciparum [2] it was 49%; with HepG2, 27%.

For `FC(F)(F)c1ccc2c(C=Cc3ccncc3)c[nH]c2c1`, the Inhibition in the test on Plasmodium falciparum [1] stood at 98%; with Plasmodium falciparum [2], 76%; with HepG2, 0%.

Turning to `Cc1sc(N2CCCCC2)nc1C(=O)Nc1ccc(F)cc1C(F)(F)F.O=C(O)C(F)(F)F`, the Inhibition with Plasmodium falciparum [1] amounted to 86%; in the test with Plasmodium falciparum [2] it was 35%; in the test on HepG2, 0%.

`Cc1ccc(NC(=O)Nc2ccccc2)cc1-c1ccc(C(=O)Nc2ccncc2)cc1`: the Inhibition was 99% in the test with Plasmodium falciparum [1], 52% in the test with Plasmodium falciparum [2] and 67% with HepG2.

Take `Cl.Oc1ccc(-c2cc(COc3ccccc3C(F)(F)F)c(C3=CCNCC3)cc2COc2ccccc2C(F)(F)F)cc1`: the Inhibition in the test with Plasmodium falciparum [1] worked out at 100%; in the test with Plasmodium falciparum [2], 62%; in the test with HepG2, 18%.

In the case of `CC(C)CNCc1ccc(-c2cccc(CN(C(=O)NCCc3ccccc3)C3CCN(Cc4ccccc4)CC3)c2)cc1.O=C(O)C(F)(F)F`, the Inhibition in the test on Plasmodium falciparum [1] was 100%; with Plasmodium falciparum [2], 94%; in the test on HepG2, 91%.

For the molecule `N#Cc1cccc(NC(=O)Nc2cccc(-c3cccc(-c4nc5ccccc5[nH]4)c3)c2)c1`, the figures for the Inhibition in the test on Plasmodium falciparum [1], in the test with Plasmodium falciparum [2] and in the test with HepG2 were 100%, 96% and 46%, respectively.

As for `COc1ccc(Cl)cc1S(=O)(=O)Nc1cccc(CCN2CCC(N3CCCCC3)CC2)c1`, the Inhibition in the test on Plasmodium falciparum [1] turned out to be 100%; with Plasmodium falciparum [2] it was 9%; in the test with HepG2 it was 33%.

Consider `COc1ccc(-c2cc(C(=O)N[C@@H](CC3CCCCC3)C(=O)NCCN3CCCC3)ccc2O)cc1`, for which the Inhibition in the test with Plasmodium falciparum [1] was 90%; in the test on Plasmodium falciparum [2] it was 12%; in the test on HepG2, 12%.

In the case of `COc1ccc(Cn2c(Nc3cccc(C(F)(F)F)c3)nc3cc(C(=O)NC4CC4)cnc32)cc1Cl`, the Inhibition in the test on Plasmodium falciparum [1] is 94%; in the test with Plasmodium falciparum [2], 96%; with HepG2, 0%.

Take `c1cn(-c2ccc(CNc3nccc(Nc4ccc(OCCN5CCOCC5)cc4)n3)cc2)cn1`: the Inhibition in the test on Plasmodium falciparum [1] was determined as 100%; in the test on Plasmodium falciparum [2] it was 3%; in the test with HepG2, 2%.

Turning to `COc1ccc2nc3cc(Cl)ccc3c(Nc3ccc(C(=O)O)cc3)c2c1.Cl`, the Inhibition with Plasmodium falciparum [1] is recorded as 94%; with Plasmodium falciparum [2], 95%; with HepG2 it was 0%.

As to `N#Cc1ccc(-c2ccc(C(=O)NCCCCN3CCC(c4ccc5c(c4OCC(N)=O)CCCC5)CC3)nc2)cc1`, the Inhibition came out at 100% in the test with Plasmodium falciparum [1], 97% with Plasmodium falciparum [2] and 21% with HepG2.

With `Cc1nc(N)nc(N)c1OCCCCOc1ccccc1.Cl.O`, the Inhibition with Plasmodium falciparum [1] turned out to be 94%; in the test with Plasmodium falciparum [2] it was 4%; in the test with HepG2 it was 62%.

With `O=C(NCC1CCC(CNCCCc2ccccc2)CC1)Nc1ccc(Cl)c(Cl)c1` (stereo not drawn), the values for the Inhibition in the test on Plasmodium falciparum [1], in the test on Plasmodium falciparum [2] and with HepG2 were 99%, 2% and 26%, respectively.

Take `CCCC1(NC[C@@H](O)[C@H](Cc2ccccc2)NC(=O)c2cc(NCC)cc(N3CCCCS3(=O)=O)c2)CC1.Cl`: the Inhibition in the test on Plasmodium falciparum [1] is 98%; with Plasmodium falciparum [2] it was 98%; in the test with HepG2, 1%.

Consider `CN(C)CC1c2[nH]c3ccccc3c2CCN1C(=O)Nc1ccc(Cl)c(Cl)c1.Cl` (stereo not drawn), for which the Inhibition in the test on Plasmodium falciparum [1] came to 90%; in the test on Plasmodium falciparum [2], 32%; in the test on HepG2, 99%.

For the molecule `CCCCOc1ccc(-n2c(Nc3ccccc3)nc3cc(S(N)(=O)=O)ccc32)cc1`, the Inhibition with Plasmodium falciparum [1] amounted to 90%; in the test on Plasmodium falciparum [2] it was 72%; in the test with HepG2 it was 0%.

With `Oc1ccc(C=NNC(S)=Nc2cccc3ccccc23)c(O)c1`, the Inhibition was 89% in the test with Plasmodium falciparum [1], 72% in the test on Plasmodium falciparum [2] and 8% in the test with HepG2.

Turning to `O=C(NOCc1ccccc1)c1cc(Cl)ccc1O`, the Inhibition was determined as 83% in the test with Plasmodium falciparum [1], 0% in the test on Plasmodium falciparum [2] and 2% with HepG2.

In the case of `Cc1c(-c2ccccc2)ccc2[nH]cc(CC#N)c12`, the values for the Inhibition with Plasmodium falciparum [1], with Plasmodium falciparum [2] and with HepG2 were 95%, 85% and 2%, respectively.

As to `O=C(N[C@@H](CC1CCCCC1)C(=O)NC1CCCc2ccccc21)c1ccc(O)c(-c2ccc(Cl)c(Cl)c2)c1` (stereo partly drawn), the Inhibition in the test on Plasmodium falciparum [1] is 98%; in the test with Plasmodium falciparum [2], 99%; with HepG2, 1%.

Take `Cc1cccc2[nH]c(-c3cc(-c4cccc(Cl)c4)cnc3N)nc12.O=C(O)C(F)(F)F`: the Inhibition was 100% with Plasmodium falciparum [1], 99% with Plasmodium falciparum [2] and 32% in the test on HepG2.

Values taken from ChEMBL document CHEMBL1157539, “Thousands of chemical starting points for antimalarial lead identification” (Nature, 2010).
